Test results reported in PubChem BioAssay AID1159580 (chemical genetic matrix, 2015).
Several values for one entry are separate records, joined by “and”; a condition that tells them apart may be missing. Identical values can stand only once. Out of some 5,500 compounds screened, about 2,000 (36%) were called active. Not shown: some 18% with an inconclusive outcome. No stated cut-off is given here; in the data, active means normalized growth mostly below about 0.91 (no sharp cut-off); inconclusive means no clear call, values can overlap the other calls; inactive means mostly above about 0.92. This is one part of the list.

Test: chemical genetic growth profiling, strain panel (AID 1159580);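 further: tested at 20 µM; growth read once vehicle control cultures reached saturation at 30 °C; 1 = growth at the plate median or of vehicle wells; lower values mean less growth of the strain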
Details: S. cerevisiae deletion strains, growth OD

Measured: normalized growth

NCCCCCC(=O)O
active: locus YBR021W, strain FUR4, hits give low values 0.706
inactive: locus YAL013W, strain DEP1, hits give low values 0.951 | locus YAL021C, strain ccr4, hits give low values 0.99 | locus YAL026C, strain drs2, hits give low values 1 | locus YAL030W, strain snc1, hits give low values 0.989 | locus YAL040C, strain CLN3, hits give low values 0.979 | locus YBL061C, strain skt5, hits give low values 1 | locus YBR009C, strain hhf1, hits give low values 1 | locus YBR023C, strain chs3, hits give low values 1 | locus YBR171W, strain sec66, hits give low values 0.991 | locus YBR229C, strain ROT2, hits give low values 0.988 | locus YBR231C, strain swc5, hits give low values 1.01 | locus YBR279W, strain paf1, hits give low values 0.996 | locus YCL011C, strain gbp2, hits give low values 0.994 | locus YCL016C, strain dcc1, hits give low values 1.01 | locus YCL029C, strain bik1, hits give low values 0.999 | locus YCL061C, strain MRC1 (second series), hits give low values 0.983 | locus YCL069W, strain vba3, hits give low values 0.995 | locus YCR088W, strain abp1, hits give low values 0.995 | locus YDL005C, strain med2, hits give low values 1.01 | locus YDL035C, strain GPR1, hits give low values 0.963 | locus YDL040C, strain nat1, hits give low values 0.997 | locus YDL074C, strain BRE1, hits give low values 0.964 | locus YDL101C, strain DUN1, hits give low values 1.01 | locus YDL134C, strain PPH21, hits give low values 0.979 | locus YDL185W, strain tfp1, hits give low values 1.01 | locus YDL192W, strain arf1, hits give low values 1.01 | locus YDR001C, strain nth1, hits give low values 1.03 | locus YDR069C, strain doa4, hits give low values 1.01 | locus YDR101C, strain arx1, hits give low values 0.981 | locus YDR137W, strain rgp1, hits give low values 0.972 | locus YDR150W, strain NUM1, hits give low values 0.974 | locus YDR159W, strain sac3, hits give low values 1 | locus YDR162C, strain NBP2, hits give low values 0.985 | locus YDR195W, strain ref2 0.976 | locus YDR297W, strain sur2, hits give low values 0.998 | locus YDR318W, strain mcm21, hits give low values 1.01 | locus YDR334W, strain swr1, hits give low values 1.02 | locus YDR335W, strain msn5, hits give low values 1.01 | locus YDR363W, strain ESC2, hits give low values 1.01 | locus YDR388W, hits give low values 0.998 | locus YDR392W, strain spt3, hits give low values 0.965 | locus YDR502C, strain sam2, hits give low values 1 | locus YEL003W, strain gim4, hits give low values 1 | locus YEL037C, strain rad23, hits give low values 0.999 | locus YEL061C, strain CIN8 (second series), hits give low values 1 | locus YEL061C, strain CIN8, hits give low values 0.995 | locus YER002W, strain NOP16, hits give low values 0.992 | locus YER015W, strain faa2, hits give low values 1 | locus YER016W, strain bim1, hits give low values 0.966 | locus YER110C, hits give low values 1.01 | locus YER111C, strain swi4, hits give low values 1.01 | locus YER155C, strain BEM2 (second series), hits give low values 0.976 | locus YER155C, strain BEM2, hits give low values 0.992 | locus YER167W, strain BCK2, hits give low values 0.99 | locus YFR010W, strain ubp6, hits give low values 1.03 | locus YGL078C, strain dbp3, hits give low values 1 | locus YGL086W, strain mad1, hits give low values 1 | locus YGL167C, strain pmr1, hits give low values 1 | locus YGL173C, strain kem1, hits give low values 1 | locus YGL227W, strain vid30, hits give low values 0.998 | locus YGL240W, strain doc1, hits give low values 1.03 | locus YGL248W, strain PDE1, hits give low values 0.987 | locus YGL253W, strain hxk2, hits give low values 1 | locus YGR078C, strain PAC10, hits give low values 0.997 | locus YGR135W, strain pre9, hits give low values 1 | locus YGR252W, strain gcn5, hits give low values 0.907 | locus YHR013C, strain ard1, hits give low values 1 | locus YHR027C, strain rpn1, hits give low values 0.999 | locus YHR030C, strain SLT2, hits give low values 0.999 and 1 | locus YHR079C, strain IRE1 (second series), hits give low values 1.01 | locus YHR079C, strain IRE1, hits give low values 1.04 | locus YHR094C, strain hxt1, hits give low values 1 | locus YHR129C, strain ARP1, hits give low values 0.998 | locus YHR142W, strain chs7, hits give low values 1 | locus YHR200W, strain rpn10, hits give low values 1.01 | locus YIL066C, strain RNR3, hits give low values 0.962 | locus YIL073C, strain SPO22, hits give low values 1.03 | locus YIL125W, strain kgd1, hits give low values 1.01 | locus YIR030C, strain dcg1, hits give low values 1.01 | locus YJL092W, strain hpr5, hits give low values 1.03 | locus YJL095W, strain BCK1 (second series), hits give low values 0.985 | locus YJL095W, strain BCK1, hits give low values 0.995 and 1.03 | locus YJL115W, strain asf1, hits give low values 1.01 | locus YJL129C, strain trk1, hits give low values 1.01 | locus YJL134W, strain LCB3, hits give low values 0.992 | locus YJL154C, strain vps35, hits give low values 0.998 | locus YJL164C, strain tpk1, hits give low values 0.996 | locus YJL166W, strain qcr8, hits give low values 1.02 | locus YJL168C, strain set2, hits give low values 1.01 | locus YJL187C, strain SWE1 (second series), hits give low values 0.992 | locus YJR043C, strain POL32, hits give low values 0.952 | locus YJR066W, strain TOR1, hits give low values 0.993 | locus YKL009W, strain mrt4, hits give low values 1.04 | locus YKL068W, hits give low values 0.994 | locus YKL085W, strain MDH1 (second series), hits give low values 1.01 | locus YKL085W, strain MDH1, hits give low values 1.01 | locus YKL160W, strain elf1, hits give low values 0.996 | locus YKR001C, strain vps1, hits give low values 1.04 | locus YKR026C, strain gcn3, hits give low values 1 | locus YKR091W, strain srl3, hits give low values 0.993 | locus YLL001W, strain dnm1, hits give low values 1 | locus YLL026W, hits give low values 1 | locus YLL041C, strain sdh2, hits give low values 0.999 | locus YLR027C, strain aat2, hits give low values 1 | locus YLR039C, strain RIC1, hits give low values 1.01 | locus YLR058C, strain SHM2, hits give low values 0.992 | locus YLR102C, strain apc9, hits give low values 1 | locus YLR113W, strain HOG1, hits give low values 1.02 | locus YLR221C, strain rsa3, hits give low values 0.987 | locus YLR258W, strain gsy2, hits give low values 0.995 | locus YLR262C, strain YPT6 (second series), hits give low values 0.996 | locus YLR262C, strain YPT6, hits give low values 1.05 | locus YLR268W, strain sec22, hits give low values 0.991 | locus YLR320W, strain mms22, hits give low values 0.992 | locus YLR330W, strain CHS5, hits give low values 0.997 | locus YLR342W, strain FKS1 (second series), hits give low values 0.942 | locus YLR342W, strain FKS1, hits give low values 1.01 | locus YLR357W, strain rsc2, hits give low values 1.02 | locus YLR370C, strain arc18, hits give low values 1.02 | locus YLR371W, strain rom2, hits give low values 1.01 | locus YLR384C, strain iki3, hits give low values 1.01 | locus YLR418C, strain cdc73, hits give low values 0.958 | locus YML016C, strain PPZ1, hits give low values 0.996 | locus YML032C, strain rad52, hits give low values 1.01 | locus YML120C, strain ndi1, hits give low values 1 | locus YML124C, strain tub3, hits give low values 1 | locus YMR058W, strain fet3, hits give low values 1.02 | locus YMR078C, strain ctf18, hits give low values 1.02 | locus YMR125W, strain sto1, hits give low values 0.988 | locus YMR129W, hits give low values 0.998 | locus YMR205C, strain PFK2, hits give low values 1 | locus YMR223W, strain ubp8, hits give low values 1.01 | locus YMR231W, strain pep5, hits give low values 1 | locus YMR263W, strain SAP30, hits give low values 0.99 and 0.985 | locus YMR307W, strain GAS1, hits give low values 0.893 | locus YNL067W, strain RPL9B, hits give low values 0.977 | locus YNL071W, strain lat1, hits give low values 0.991 | locus YNL128W, strain TEP1, hits give low values 1 | locus YNL153C, strain GIM3, hits give low values 0.995 and 0.976 | locus YNL175C, strain NOP13, hits give low values 0.985 | locus YNL183C, strain NPR1, hits give low values 0.978 | locus YNL197C, strain WHI3, hits give low values 1.01 | locus YNL209W, strain ssb2, hits give low values 0.998 | locus YNL224C, strain SQS1, hits give low values 1.02 | locus YNL233W, strain BNI4, hits give low values 0.994 | locus YNL248C, strain rpa49, hits give low values 0.926 | locus YNL250W, strain rad50, hits give low values 1.01 | locus YNL271C, strain bni1, hits give low values 1.02 | locus YNL298W, strain CLA4, hits give low values 1 | locus YNL307C, strain MCK1, hits give low values 0.998 | locus YNL322C, strain KRE1 (second series), hits give low values 1.02 | locus YNR049C, strain mso1, hits give low values 1.02 | locus YNR052C, strain pop2, hits give low values 1.01 | locus YOL012C, strain htz1 0.774 | locus YOL147C, strain pex11, hits give low values 1.01 | locus YOR001W, strain rrp6, hits give low values 1.01 | locus YOR061W, strain CKA2, hits give low values 0.994 | locus YOR069W, strain VPS5, hits give low values 0.994 | locus YOR070C, strain gyp1, hits give low values 0.986 | locus YOR080W, strain dia2, hits give low values 1 | locus YOR083W, strain WHI5 (second series), hits give low values 0.991 | locus YOR083W, strain WHI5, hits give low values 1 | locus YOR106W, strain vam3, hits give low values 1.02 | locus YOR136W, strain idh2, hits give low values 1.03 | locus YOR144C, strain elg1, hits give low values 1 | locus YOR184W, strain ser1, hits give low values 1 | locus YOR231W, strain MKK1, hits give low values 1.04 | locus YOR265W, strain rbl2, hits give low values 0.994 | locus YOR270C, strain vph1, hits give low values 1.01 | locus YOR290C, strain snf2, hits give low values 0.992 | locus YOR316C, strain cot1, hits give low values 1 | locus YPL051W, strain arl3, hits give low values 1 | locus YPL055C, strain LGE1, hits give low values 0.959 and 1.01 | locus YPL078C, strain atp4, hits give low values 1.01 | locus YPL106C, strain sse1, hits give low values 1 | locus YPL240C, strain hsp82, hits give low values 1.02 | locus YPL256C, strain CLN2, hits give low values 1.04 | locus YPR119W, strain clb2, hits give low values 1.01 | locus YPR141C, strain kar3, hits give low values 1.02 | locus YPR163C, strain tif3, hits give low values 1 | locus YPR167C, strain met16, hits give low values 1.01 | strain wtn01, hits give low values 0.997
